PubChem BioAssay (NCI)
The panel holds about 83,000 compounds, 20% with a hit somewhere; the sample as a whole holds those more often.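 Cell lines were cultured in 96-well plates, exposed to a single compound concentration, and assessed for percent growth 48 hours later.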 Active and inactive are the calls of the source.

tested on: OVCAR-5 ovarian; experiment: NCI-60 one-dose screen, 48 h (100 = growth as untreated, 0 = no growth, -100 = all killed); details: 10 µM unless noted
Description: Growth inhibition of the OVCAR-5 human tumor cell line is measured as a screen for anti-cancer activity. Cells are grown in 96 well plates and exposed to the test compound for 48 hours. Compounds are tested at a single concentration, which is 10^-5 M for most compounds. The reported endpoint is percent growth (GI% or GIPRCNT), where numbers from 0 - 100% represent growth inhibition, and numbers from -100% - 0 represent cell death. For example, a value of 40 represents 60% growth inhibition. A value of 0 means no net growth occurred over the course of the experiment. A value of -40 indicates 40% of cells at the beginning of the experiment died by the end of the experiment. A value of -100 means all cells are dead at the end of the experiment.
NCI-60 Human Tumor Cell Lines Screen was performed using the standard one-dose NCI protocol, which is described in more detail at https://dtp.cancer.gov/discovery_development/nci-60/default.htm.
Compounds with GIPRCNT values below 10 were considered active. Activity score was based on GIPRCNT using the following formula: […]
Score is 0 for GIPRCNT values of 100 or above, 50 for GIPRCNT values of 0, and 100 for GIPRCNT values of -100.

SMILES | growth
CCCCCC(=O)Oc1ccc(/C(=C(\C)c2ccc(OC)cc2)c2ccc(OCCN3CCCCC3)cc2)cc1 | 82.2% (inactive)
CNC(=O)c1cc(Oc2ccc(NC(=O)Nc3ccc(Cl)c(SC)c3)c(F)c2)ccn1 | 77.8% (inactive)
COc1cc(Nc2cc(C)nc(N3CCN(c4ccnc5cc(Cl)ccc45)CC3)n2)cc(OC)c1 | 24.8% (inactive)
COc1ccc(CN2c3ccccc3Oc3ccccc32)cc1F | 86.7% (inactive)
O=C1c2cccc3cccc(c23)C(=O)N1CCCCN1CCN(CCCCOc2ccc(-c3nc4ccc(N5CCOCC5)cc4[nH]3)cc2)CC1 | 109% (inactive)
CSc1nc2c(c(=O)[nH]1)C1(C(=O)Nc3ccccc31)c1c(nc(SC)[nH]c1=O)N2 | 93.9% (inactive)
COc1cc2nc(N3CCCC3)nc(NCC3CCCCC3)c2cc1OC | 29.1% (inactive)
O=C(N=Nc1c(O)[nH]c2ccc(Br)cc12)c1cc(-c2ccccc2)on1 | 98.9% (inactive)
O=S(=O)(Nc1ccc(OC(F)F)cc1)c1ccc(-c2cnc(C3CC3)o2)cc1 | 97.5% (inactive)
CC(C)c1c(C(=O)c2ccccc2)c(-c2ccccc2)c(-c2ccc(F)cc2)n1CC[C@@H](O)C[C@@H](O)CC(=O)O | 88.2% (inactive)
O=c1ccccc(-c2ccc(-c3ccco3)cc2)c1O | 54.9% (inactive)
O=C1c2cc3c(cc2-c2c1c1ccc(F)cc1c(=O)n2C[C@H](O)[C@@H](O)[C@H](O)CO)OCO3 | -29.8% (active)
NC(N)=N/N=C(/c1ccccc1)c1ccc(F)cc1 | 4.37% (active)
CC(=O)c1cc2c(N)c(C(=O)Nc3cccc(F)c3C)sc2nc1C | 110% (inactive)
COc1ccc(CCNc2nc(SC)nc(-c3cccc([N+](=O)[O-])c3)c2C#N)cc1OC | 87.5% (inactive)
CCOC(=O)c1sc(Nc2ccc(Cl)cc2)nc1C | 51.6% (inactive)
N#CN1CC[C@H](C(=O)Nc2cc3cc(C(N)=O)ccc3cn2)C1 | 5.15% (active)
CCOc1cc2ncc(C#N)c(Nc3ccc(OCc4cccc(F)c4)c(Cl)c3)c2cc1NC(=O)CC1CCSS1 (stereo not given) | 84.1% (inactive)
CC(C)C[C@@H](NC(=O)[C@@H](Cc1ccccc1)NC(=O)c1cnccn1)B1Oc2ccc(C[C@H](NC(=O)[C@H](Cc3ccc4c(c3)OB([C@@H](CC(C)C)NC(=O)[C@@H](Cc3ccccc3)NC(=O)c3cnccn3)O4)NC(=O)[C@@H](N)CC3CCC4OB([C@@H](CC(C)C)NC(=O)[C@@H](CC5CCCCC5)NC(=O)C5CNCCN5)OC4C3)C(=O)NCCCC[C@@H]3NC(=O)[C@@H](Cc4ccccc4)NC(=O)[C@H](CC(=O)O)NC(=O)CNC(=O)[C@H](CCCNC(=N)N)NC3=O)cc2O1 (stereo not given in full) | -31% (active)
C#Cc1cccc(NC(=O)c2ccccc2NC(=O)CCl)c1 | 118% [8.25 µM] (inactive)

SMILES | growth
COc1cc(-c2nn(C)nc2-c2cc3ccccc3s2)cc(OC)c1OC | 57.2% (inactive)
CC/C=C\C[C@H]1C/C=C2/C(=O)C=C[C@H]2C/C=C\CCCC(=O)O1 | 87.8% (inactive)
COc1ccc(SC2c3cc(OC)c(OC)cc3Oc3nc(N)c(C#N)c(N)c32)cc1 (stereo not given) | -71.7% (active)
CN1C(=O)C2(SCC(C(=O)NCc3ccccc3)N2C(=O)C2CCCCC2)c2ccccc21 (stereo not given) | 105% (inactive)
O=C(/C=C/c1cccc(Cl)c1)c1ccc(O)c(CN2CCN(c3cc4c(cc3F)c(=O)c(C(=O)O)cn4C3CC3)CC2)c1 | 52.6% (inactive)
Cc1cc(N2CCCCC2)nc(NC2CCCC(Nc3ccnc4cc(Cl)ccc34)C2)n1 (stereo not given) | 11.2% (inactive)
COc1ccc(-c2nc(SCC(=O)Nc3ccc(C(=O)/C=C/c4ccc(Cl)cc4)cc3)[nH]c(=O)c2C#N)cc1 | 109% (inactive)
O=C(N(c1ccccc1)c1ccccc1)n1ccc2nc(Cl)nc(Cl)c21 | 64.2% (inactive)
COc1cccc(/C=C2\Oc3cc(OCCN4CCCC4)ccc3C2=O)c1 | 100% (inactive)
O=C(COc1ccc(/C=C2\CSc3ccccc3C2=O)cc1)Nc1nccs1 | 92.6% (inactive)
COC(=O)c1ccc(Cn2cnc3c(N)ncnc32)cc1 | 115% (inactive)
Cn1c(=O)[nH]c(=O)c2nc(CCC(=O)NCCC(=O)O)c(=O)[nH]c21 | 106% (inactive)
CCCCN1CCCn2c1nc1c2c(=O)n(CCC)c(=O)n1CCC | 105% (inactive)
c1csc(C2=NN3C(C2)c2ccccc2OC3c2ccncc2)c1 (stereo not given) | 108% (inactive)
O=C1C=C(OCC=C(Cl)Cl)C(=O)c2ccccc21 | 116% (inactive)
Fc1ccc2[nH]cc(SSc3c[nH]c4ccc(F)cc34)c2c1 | 46.8% (inactive)
COc1cc2nc(N3CCCC3)nc(NCc3ccccc3)c2cc1OC | 80.4% (inactive)
COc1cc2nc(N3CCCC3)nc(NCCc3ccccc3)c2cc1OC | 39.5% (inactive)
COc1cccc(-c2nc3sccn3c2-c2ccnc(NCCNS(=O)(=O)c3ccc(F)cc3)c2)c1 | 49.3% (inactive)
C#Cc1cccc(NC(=O)c2ccccc2NC(=O)C=C)c1 | 113% [8.25 µM] (inactive)
